Test results from PubChem BioAssay AID1852 (Sanford-Burnham Center for Chemical Genomics, 2009).
About 1,100 (44%) of roughly 2,500 compounds were called active. The set was probably picked from earlier hits. The list shows a part of the results. A number with no mark means an inactive call.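 Rule for the calls: active = inhibition above 50% at 4 µM in the single-point screen; inactive = inhibition of 50% or less.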

Experiment: TNF-a-driven NF-kB reporter inhibitors, primary screen, selectivity assay for NOD1/NOD2 signaling inhibitor project, cell-based, HEK293T NF-kB-Luc, luminescence (AID 1852)
Conditions: TNF-a induced, 14 h, at 4 µM, stronger effect = higher value

| SMILES | inhibition |
| --- | --- |
| O=C(COc1ccc2c(-c3ccccc3)cc(=O)oc2c1)Nc1ccc(CCO)cc1 | 44.2% |
| COc1ccc2cc3c(N)nn(C(=O)c4ccc(Cl)c([N+](=O)[O-])c4)c3nc2c1 | 43.3% |
| C/C(=N\NC(=O)c1ccc(F)cc1)c1ccccn1 | 106% (active) |
| COc1cc(C(=O)Nc2cccc(-c3nc4cc(C)ccc4o3)c2)cc(OC)c1OC | -51.1% |
| Cc1ccc2c(c1)N(C)/C(=C/c1cccc[n+]1C)S2 | 24.9% |
| O=C(NC(=C(Cl)Cl)S(=O)(=O)c1ccc(Cl)cc1)c1ccccc1 | 97.1% (active) |
| O=[N+]([O-])c1nn(-c2ccc3c(c2)OCCO3)n(O)c1=Nc1ccccc1 | 38% |
| CC(C)C1Nc2c(O)cc(Cl)c([N+](=O)[O-])c2C2C=CCC21 (stereo not drawn) | 74.1% (active) |
| COc1ccc(Cc2[nH]n3c(=O)c(Cl)c(C)nc3c2-c2ccccc2)cc1 | 106% (active) |
| O=C(NCc1cccnc1)/C(=C\c1ccc(-c2cccc(Cl)c2)o1)S(=O)(=O)c1ccccc1 | 91.5% (active) |
| Cc1cc2c(NCc3ccccc3)ncnc2s1 | 42.6% |
| COc1ccc(Nc2ncnc3ccc(Br)cc23)cc1OC | 64.4% (active) |
| COc1cccc(/C=C/C(=C2/C(=O)N(c3ccccc3)N=C2C)c2ccccc2)c1OC | 7.3% |
| COc1ccc2[nH]c(C(=O)N/N=C/c3ccc(O)cc3O)cc2c1 | 48.1% |
| O=C(CCN1C(=O)c2ccc([N+](=O)[O-])cc2C1=O)Nc1ccc(O)cc1C(=O)O | -3.9% |
| c1ccc(C2=Nn3c(nnc3-c3ccncc3)SC2)cc1 | 70.9% (active) |
| CCOC(=O)C1(Cc2ccccc2C)CCCN(C(=O)CN2C(=O)CSC2=O)C1 (stereo not drawn) | 31.1% |
| COc1ccc(/C=C2\Sc3ccc(C(=O)N4CCN(Cc5ccccc5)CC4)cc3N(C)C2=O)cc1OC | 59.1% (active) |
| O=C(c1ccc(Cn2c(=S)[nH]c3cc4c(cc3c2=O)OCO4)cc1)N1CCN(c2ncccn2)CC1 | 59.2% (active) |
| C/C(=N\NC(=O)c1c(C)nc2ccccn12)c1ccc(O)cc1O | 69.2% (active) |
| COc1ccc(-[n+]2c(C)cc(/C=C3\Sc4ccccc4N3C)cc2C)cc1 | 67% (active) |
| CCN1CCN(Cc2ccc(NC(=O)c3ccc(C)c(/C=C/c4cnc(Nc5cc(N6CCNCC6)nc(C)n5)cn4)c3)cc2C(F)(F)F)CC1 | -16% |
| Cc1cccc(Cc2cnc(N3C(=N)SC(C)C3=O)s2)c1 (stereo not drawn) | 100% (active) |
| COc1ccccc1-c1nnc(Sc2nc([N+](=O)[O-])nn2C)o1 | 54.9% (active) |
| CCN1/C(=C/c2ccc3cccc(C)c3[n+]2CC)Sc2ccccc21 | 61.9% (active) |

| SMILES | inhibition |
| --- | --- |
| Cc1ccc(Nc2nc(N)nc(CCl)n2)c(C)c1 | 25.1% |
| Cc1ccc(N=c2oc3cc(O)ccc3cc2C(N)=O)cc1 | 72.5% (active) |
| CCOC(=O)N1CCN(C(=O)C2CCCN(Cc3nc(-c4ccc(Cl)cc4)oc3C)C2)CC1 (stereo not drawn) | 56.2% (active) |
| Cc1ccc(C(=O)O/N=C(\N)c2ccccn2)c(Cl)c1 | -56.4% |
| Cc1nn(C(C)(C)C)c(C)c1/C=N/OC(=O)Nc1ccc(Cl)c(Cl)c1 | 94% (active) |
| CC(C)(C)OC(=O)NCCc1nnc(S(=O)(=O)Cc2ccc(Cl)cc2Cl)o1 | 45.3% |
| CCOC(=O)c1c(C)[nH]c(C)c1C(=O)CSc1nc2ccccc2c(=O)n1-c1ccc(CC)cc1 | -1.6% |
| CC(C(=O)Nc1cccc([N+](=O)[O-])c1)N(c1ccccc1)S(C)(=O)=O (stereo not drawn) | -12.9% |
| COc1cccc(C(=O)/C=C/Nc2ccc(S(=O)(=O)Nc3cccc(C(C)=O)c3)cc2)c1 | 46.2% |
| COc1cc(/C=C2\SC(=N)N(c3ccc(F)cc3)C2=O)ccc1O | 51.1% (active) |
| Cc1ccc(C)c(-n2[nH]c3c4c(ccc3c2=O)C(=O)c2ccccc2C4=O)c1 | 58.4% (active) |
| Cc1cc(C)c(C)c(S(=O)(=O)N2CCN(c3ncnc4sc(C)c(C)c34)CC2)c1C | 75.3% (active) |
| Cc1oc(-c2ccc(Cl)cc2)nc1CSCC(=O)NC1CCN(Cc2ccccc2)CC1 | 47.1% |
| Cc1ccc(Cl)cc1NC1=C/C(=N\S(=O)(=O)c2cccs2)c2ccccc2C1=O | 102% (active) |
| Cc1nn(Cc2ccc(Cl)cc2)c(C)c1NC(=O)c1noc2c1CCc1ccccc1-2 | 105% (active) |
| Cc1oc(-c2ccccc2Cl)nc1CSc1nc2c(c(=O)[nH]1)CCCC2 | 19.1% |
| C=CCN(c1ccccc1OC)S(=O)(=O)c1ccc(Cl)c(C(=O)Nc2ccc(N3CCOCC3)cc2)c1 | 25.4% |
| Cc1ccc(NC(=O)C2=C(c3ccccc3)S(=O)(=O)CCS2(=O)=O)cc1 | 65% (active) |
| CS(=O)(=O)c1ccc(C(=O)OCc2nnc(-c3ccccc3)o2)cc1[N+](=O)[O-] | 38.9% |
| COCCn1c(=S)[nH]c2cc(C(=O)N3CCCC(C)C3)ccc2c1=O (stereo not drawn) | 94.8% (active) |
| O=c1c(C(c2ccccc2)c2c(O)sc3ccccc3c2=O)c(O)sc2ccccc12 | 77.7% (active) |
| CCN(CC)C(=O)c1oc2ccc(S(=O)(=O)N3CC(C)CC(C)C3)cc2c1C (stereo not drawn) | 31.2% |
| O=C(Nc1sc2c(c1C(=O)NCCCO)CCCC2)c1ccccc1 | 35.2% |
| CCOc1ccc(-c2nnc(NC(=O)c3ccc(OCC(C)C)c(OC)c3)o2)cc1 | 105% (active) |
| O=C(Nc1ccc(S(=O)(=O)N2CCCC2)cc1)c1ccc(Br)o1 | 6% |

| SMILES | inhibition |
| --- | --- |
| O=c1[nH]c(CCl)nc2cc(-c3ccc(F)cc3)sc12 | 28.3% |
| COc1ccc(C(=O)/C(C#N)=N/Nc2cccc([N+](=O)[O-])c2)cc1 | 87.9% (active) |
| CN(Cc1ccccc1)C(=S)NC(=O)c1ccc(-c2ccccc2)cc1 | 105% (active) |
| Cc1cc(NC(c2cccnc2)c2ccc3cccnc3c2O)no1 (stereo not drawn) | 99.8% (active) |
| COc1cccc(-n2nnnc2S(C)(=O)=O)c1 | 79.5% (active) |
| O=C(Nc1ccc(Cl)cc1)OCc1cncs1 | -60.4% |
| Cc1cc(OCC(=O)Nc2ccncc2)cc(C)c1Br | 34.4% |
| Cc1c(C(=O)Nc2nc3ccccc3[nH]2)oc2ccc(Br)cc12 | 98.6% (active) |
| CC1CCc2sc3ncnc(N4CCOCC4)c3c2C1 (stereo not drawn) | 29.3% |
| O=C(O)CCSc1ncnc2sc(-c3ccccc3)cc12 | 43.8% |
| c1csc(C2=Nn3c(nnc3-c3ccncc3)SC2)c1 | 90.9% (active) |
| O=[N+]([O-])c1ccc(Oc2ccc(F)cc2)c2ccncc12 | 61.5% (active) |
| COc1ccccc1N(C)S(=O)(=O)c1ccc(C(=O)Nc2ccc(N3CCOCC3)cc2)cc1 | 35.4% |
| O=C(Nc1ccc(OC(F)F)cc1)Nc1cccc(C(F)(F)F)c1 | 14.2% |
| CC(=O)N(Cc1ccc(F)cc1)C1=C(NCc2ccccc2)C(=O)c2ccccc2C1=O | 91.2% (active) |
| N=C1SCC(=O)N1c1ncc(Cc2ccc(F)cc2)s1 | 109% (active) |
| COc1cc(/C=N/NC(=O)c2cc3c(ccc4ccccc43)o2)cc(OC)c1O | 36.5% |
| COc1ccccc1N1CCN(c2nc(C)nc3c2oc2ccccc23)CC1 | 68.6% (active) |
| O=C(OCn1ncc(Br)c(Br)c1=O)c1c(F)cccc1F | 82.5% (active) |
| COc1cc(/C=C2\CCC/C(=C\c3ccc(O)c(OC)c3)C2=O)ccc1O | 9.3% |
| CCC(=O)N1CCN(c2ccc(NC(=O)c3cc4ccccc4o3)cc2Cl)CC1 | 101% (active) |
| Cc1ccc(NC(=O)CC(=O)c2ccc([N+](=O)[O-])cc2)cc1S(=O)(=O)Nc1cccc(Cl)c1 | 15.2% |
| O=C(N/N=C\c1c(O)ccc2ccccc12)c1ccc(O)cc1 | 69.4% (active) |
| O=C(c1[nH]nc2c1CCc1ccccc1-2)N1CCN(Cc2ccc3c(c2)OCO3)CC1 | 45.6% |
| O=c1c(Cl)c(Cl)cnn1Cc1nnc(-c2ccccc2Br)o1 | 108% (active) |

| SMILES | inhibition |
| --- | --- |
| Cc1[nH]n(-c2ncc(-c3ccccc3)s2)c(=O)c1C(c1ccc(Cl)cc1)C(C#N)C#N (stereo not drawn) | 28.2% |
| CCOc1ccc(C(=O)C(CCC(CN(C)C)C(=O)c2ccc(OCC)cc2)CN(C)C)cc1 (stereo not drawn) | 12.6% |
| O=C(c1ccc(S(=O)(=O)c2ccccc2Cl)c([N+](=O)[O-])c1)N1CCN(Cc2ccccc2)CC1 | 56.1% (active) |
| O=C(Nc1nc2ccccc2n1Cc1ccc(Cl)cc1)c1ccco1 | 41.5% |
| CCOC(=O)c1csc(Nc2nc3ccc(F)cc3s2)n1 | 106% (active) |
| CCCCCCCCCn1c2c(c(=N)c3c1CCC3)CCC2 | 74.8% (active) |
| NC(=O)c1nsc(C(=O)N(c2ccccc2)C(C(=O)NCc2ccc(F)cc2)c2ccco2)c1N (stereo not drawn) | -11.7% |
| CN(C1=C(NC(=O)c2ccc(Cl)cc2)C(=O)c2ccccc2C1=O)c1ccccc1 | 21.3% |
| COc1cc2ncnc(NCCc3ccccc3)c2cc1OC | 4.6% |
| O=C(CCC(=O)Nc1ccc(Br)cc1)N/N=C/c1ccccc1O | 49.3% |
| CCN(CC)S(=O)(=O)c1cccc(NC(=O)CNc2cccc(S(=O)(=O)N3CCCC3)c2)c1 | 41.7% |
| O=C(Nc1nc2ccccc2n1CCOc1ccc(Cl)cc1)c1ccco1 | 102% (active) |
| COc1cc(NC(=O)c2cc3ccccc3cc2O)c(OC)cc1Cl | 47.5% |
| CCN(CC)S(=O)(=O)c1cc(OC)ccc1N=Nc1ccc(O)c2ncccc12 | -1.5% |
| COc1ccc(-c2nnc(NC(=O)c3ccc([N+](=O)[O-])o3)o2)c(OC)c1 | 49.5% |
| O=C(O)CCC(=O)Nc1cccc(-c2csc(-c3ccccc3)n2)c1 | 41.9% |
| Cc1ccc(NS(=O)(=O)c2sc3ccc(Cl)cc3c2C)cc1 | 9.4% |
| CC(C)C[C@H](NC(=O)c1nc[nH]c1C(=O)N1CCN(C(=O)OC(C)(C)C)CC1)C(=O)OC(C)(C)C | 2.4% |
| O=C(Nc1nc(-c2ccccc2)cs1)c1ccc2c(=O)n3c(nc2c1)CCCCC3 | 106% (active) |
| Cc1ccccc1Oc1cc(-n2ncc(Cl)c(Cl)c2=O)ncn1 | 103% (active) |
| CCc1ccc(CN(C)C(=O)CCc2nc3ccccc3n(-c3ccc(OC)cc3)c2=O)cc1 | 41.1% |
| O=C(O)c1ccc(N/N=C/c2ccc(OC(=O)c3ccccc3Cl)cc2)cc1 | 7.7% |
| O=C(NCCc1ccccc1)c1ccc2c(c1)OCCO2 | 48.5% |
